Here are results for 1 compound from PubChem BioAssay AID540357 (National Center for Advancing Translational Sciences (NCATS), 2011).

Molecules are shown by their SMILES. Calls of active or inactive are those of the source.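 How the source made its calls: active means compounds whose fitted potency in the phosphatase confirmation test is under 20 µM; inconclusive means potency fitted but weaker than 20 µM; inactive means no potency could be fitted.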

Chain of Protein phosphatase EYA2 (Homo sapiens) (O00167 whole entry, looked up): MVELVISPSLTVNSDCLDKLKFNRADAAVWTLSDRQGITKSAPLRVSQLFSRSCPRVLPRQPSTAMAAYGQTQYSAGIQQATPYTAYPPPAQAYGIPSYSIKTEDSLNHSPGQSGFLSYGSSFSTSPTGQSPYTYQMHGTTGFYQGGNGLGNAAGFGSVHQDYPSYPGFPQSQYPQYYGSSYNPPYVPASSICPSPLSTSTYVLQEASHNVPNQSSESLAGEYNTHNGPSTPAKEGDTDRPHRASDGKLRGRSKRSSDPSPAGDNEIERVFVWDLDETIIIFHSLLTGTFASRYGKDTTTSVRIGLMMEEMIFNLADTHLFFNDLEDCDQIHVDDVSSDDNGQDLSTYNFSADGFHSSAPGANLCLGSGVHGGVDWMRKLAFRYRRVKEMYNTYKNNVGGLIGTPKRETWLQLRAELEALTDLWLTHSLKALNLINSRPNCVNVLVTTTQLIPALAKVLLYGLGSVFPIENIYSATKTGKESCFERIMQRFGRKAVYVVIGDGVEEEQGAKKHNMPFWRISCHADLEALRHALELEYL

The experiment has as its target Protein phosphatase EYA2 (Homo sapiens) (UniProt O00167). Nature of the experiment: Inhibitors of Eya2ED: Hit Confirmation in Malachite Green Secondary Assay. The conditions noted are these: phosphopeptide, malachite green absorbance. The text has this: The Eya proteins (Eya1-4) were originally identified as essential co-activators of the Six1 transcription factor. […] Knockdown of Six1 decreases cancer cell proliferation and metastases in several different cancer models. […] A fluorescence-based HTS assay has been perfomed against the Molecular Libraries Small Molecule Repository (MLSMR) and has the AID 488837 in this database. In order to confirm the hits obtained from the primary screen several follow-up screens have been/will be carried out. This secondary screen uses a different substrate and a different detection method and will help eliminate false positives obtained from the primary screen. More specifically, this assay measures phosphatase activity by measuring inorganic phosphate, the product of the hydrolysis of the phosphate group on the protein substrate. The inorganic phosphate is detected with malachite green, which in strongly acid conditions, produces a complex which is green and is detected by absorbance. NIH Chemical Genomics Center [NCGC] NIH Molecular Libraries Probe Centers Network [MLPCN] MLPCN Grant: DA030559-01 Assay Submitter (PI): Rui Zhao, University of Colorado, Denver
Phospatase assay (25ul) was carried out in transparent, 96-well, half-area microplates. […] After 20 minute incubation at room temperature, the absorbance was read at 620nm using a Spectramax PLUS 384 plate reader by Molecular Devices. […]
As for `CCNC(=S)NNC(=O)c1csc2ccccc12`, the Potency is 16.8 µM (active).
